Among the data in PubChem BioAssay AID1851 (National Center for Advancing Translational Sciences (NCATS), 2009) are activity, negative = inhibition and AC50 values, retold here.

SMILES strings stand for the structures. The campaign covered roughly 16,000 compounds. About 5,700 (36%) were called active. Roughly 24% stayed inconclusive and do not appear here. This is one part of the list. Unmarked numbers belong to inactive results. Calls follow the shape of the dose curve; as a rule, active = well fitted curve in the direction sought with a large enough effect; inconclusive = small, poorly fitted or top-dose-only effect, or effect the other way; inactive = no such curve, though single readings can be large or run the other way.
% is scaled to controls: 0 for no effect and ±100 for the full control effect.

The target in this assay is Cytochrome P450 1A2 (Homo sapiens) (UniProt P05177). The assay is described as follows: Cytochrome panel assay with activity outcomes. The conditions noted are these: recombinant CYP, pro-luciferin dealkylation, luminescence, p450-cyp1a2; series mostly up to 57.1 µM.
Cytochrome P450 1A2 (Homo sapiens), sequence (P05177 whole entry, looked up): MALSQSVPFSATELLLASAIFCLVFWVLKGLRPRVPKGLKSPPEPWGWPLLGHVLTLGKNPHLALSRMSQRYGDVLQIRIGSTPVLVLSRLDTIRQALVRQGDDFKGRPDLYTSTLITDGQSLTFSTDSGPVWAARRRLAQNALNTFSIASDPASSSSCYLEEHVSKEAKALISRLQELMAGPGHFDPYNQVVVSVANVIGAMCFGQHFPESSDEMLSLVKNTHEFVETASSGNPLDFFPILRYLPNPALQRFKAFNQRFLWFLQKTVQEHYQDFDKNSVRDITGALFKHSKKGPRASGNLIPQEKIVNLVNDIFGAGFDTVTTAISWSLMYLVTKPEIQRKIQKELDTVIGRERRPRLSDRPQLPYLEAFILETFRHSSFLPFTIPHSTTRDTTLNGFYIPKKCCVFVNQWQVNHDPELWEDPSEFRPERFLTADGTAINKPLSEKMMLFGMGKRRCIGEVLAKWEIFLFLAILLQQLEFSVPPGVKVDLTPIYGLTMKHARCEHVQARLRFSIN
On to `N#CC(C#N)=CNCCN1CCN(C=C(C#N)C#N)CC1`, for which the activity, negative = inhibition is -15.4% [at 2.29 µM]. `Cn1ncc([N+](=O)[O-])c1C(=O)N1CCOCC1`: the AC50 result was “inactive”. For the compound `COc1ccccc1C1=NOC(COC(=O)c2ccc3ccccc3n2)C1` (stereo not drawn), the AC50 is 14100 nM (active). On to `Cn1c(=O)cc(OCCCC(=O)Nc2cccnc2)c2ccccc21`, for which the AC50 was 2000 nM (active). Consider `COc1ccc(C(=O)Nc2ccc3c(c2)nc(CN2CCN(C(C)=O)CC2)n3C)cc1`, for which the AC50 entry is “inactive”. The same measure, in the same setting: then `Cc1nc(NS(=O)(=O)c2ccccc2C)c2c3c(sc2n1)CCC3`, with 3160 nM (active); and `N#CC(C#N)=NNc1ccc2cn[nH]c2c1`, with 1260 nM (active); and `CCc1cc2c(=O)c(-c3nc4ccccc4n3C)c(C)oc2c(CN(CC)CC)c1O`, with “inactive”. Still for that read-out and setting: then `CS(=O)(=O)Nc1cccc(-c2nc(Nc3ccc(F)cc3)c3ccccc3n2)c1`, with 794 nM (active). Consider `O=C(NCC1CCCO1)c1ccc2c(=O)n(Cc3ccco3)c(SCC(=O)N3CCCC3)nc2c1` (stereo not drawn), for which the AC50 entry was “inactive”. Turning to `O=c1sc2ccccc2n1CCCOc1ccccc1`, the half-maximal activity concentration (AC50) was 15800 nM (active). As to `Cc1cc2cccc(C)c2nc1SCC(=O)N(C)c1nc(-c2ccccc2)cs1`, the AC50 entry is “inactive”. Regarding `O=C(c1cc(C(F)(F)F)cc(C(F)(F)F)c1)N1CCC2(CC1)CN(c1ccncc1)C2`, the AC50 result is “inactive”. In the case of `COC(=O)N1CCC2(CC1)CN(C(=O)Nc1ccc(OC)cc1)C2`, the AC50 entry is “inactive”. In the case of `Cn1cccc1C(=O)N1CCC2(CC1)CCN(c1ncccn1)CC2`, the AC50 result was “inactive”. Same read-out and setting: then `CCCc1nnc(SCC(=O)N2C(C)CCCC2C)n1CCCOC` (stereo not drawn), with “inactive”; and `CCN1CCN(c2nc3c(c(=O)[nH]c(=O)n3C)n2CCCSc2ncccn2)CC1`, with “inactive”. Same read-out and setting: then `O=C(NNC(=O)c1cc(-c2ccc(Cl)c(Cl)c2)nc2ccccc12)Nc1ccccc1`, with 3550 nM (active); and `Nc1c(C(=O)NCc2ccccc2)sc2nc3c(cc12)C(=O)CCC3`, with 20000 nM (active). `COC(=O)[C@H](CCSC)NC(=O)NCc1ccccc1F`: the AC50 result was “inactive”. Same read-out and setting: for `Cc1cc2ncn(/N=C/c3ccc([N+](=O)[O-])o3)c2cc1C` the value was 10000 nM (active). Turning to `COc1cc(C(=O)NCC(c2cccnc2)N2CCN(C)CC2)cc(OC)c1OC` (stereo not drawn), the AC50 was 20000 nM (active). Take `CCOC(=O)N1CCN(C(=O)CSCc2ccc(Cl)cc2)CC1`: the AC50 was 6310 nM (active).

With `C=CCn1c(SC(C)C(=O)NCc2ccc3c(c2)OCO3)nc2scc(-c3ccccc3)c2c1=O` (stereo not drawn), the AC50 was 10000 nM (active).

For the compound `CC(C)NC[C@@H](O)c1ccc(O)c2ncccc12`, the activity, negative = inhibition was -12.1% [at 2.29 µM]. Turning to `Cc1cc(Cc2c(C)c(C)c(Cc3cc(C)cc(C(C)(C)C)c3O)c(C)c2C)c(O)c(C(C)(C)C)c1`, the activity, negative = inhibition was 4.96% [at 2.29 µM]. In the case of `CC(C)=NOC[C@@H](O)COCc1ccco1`, the activity, negative = inhibition was 4.83% [at 11.4 µM]. For `C#CCCCO/N=C1/C[C@@H](O)[C@@H](O)[C@@H]2[C@@H]3C(=O)N(Cc4ccccc4)C(=O)[C@H]3CC[C@@H]12`, the activity, negative = inhibition is 6.78% [at 11.4 µM].

On to `Cc1ccc(NC(=O)C2C3CCCC2C3c2ccccc2)cc1C` (stereo not drawn), for which the AC50 entry is “inactive”. Consider `COc1ncnc(NS(=O)(=O)c2ccc(N)cc2)c1OC`, for which the AC50 entry is “inactive”.

`COC(=O)C1=C(C)N=C2SC(C)C(=O)N2C1/C=C/c1ccccc1` (stereo not drawn): the AC50 result is “inactive”. Still for that read-out and setting: for `N#CCCn1c(=O)cnc2cnc(N3CCOCC3)nc21` the value was 10000 nM (active). On the same count and under the same terms, then `Cc1nn(Cc2ccccc2Cl)c(C)c1NC(=O)CCCn1nc(C)c([N+](=O)[O-])c1C`, with “inactive”. Same read-out and setting: for `CC(=O)c1ccc(-n2c(CCC(=O)O)ccc2-c2cccs2)cc1` the value was 14100 nM (active).

On to `CCN(c1ccccc1)S(=O)(=O)c1ccc(NC(=S)NC(=O)c2ccc(Br)o2)cc1`, for which the AC50 entry was “inactive”. For `O=C1NCCc2c1[nH]c1ccccc21`, the AC50 is 2820 nM (active). The same measure, in the same setting: then `c1cncc(-c2ccc3ncnc(NC4CCNCC4)c3c2)c1`, with 12600 nM (active); and `Cc1ccc(OCC(=O)NNC(=O)CCc2ccccc2)cc1`, with “inactive”. On to `O=C1CCCC=C1[C@H](CCc1ccccc1)OC(=O)c1ccc(Br)cc1`, for which the activity, negative = inhibition is -1.62% [at 11.4 µM].

With `Oc1c(CN2CCOCC2)ccc(CN2CCOCC2)c1O`, the activity, negative = inhibition was -11.9% [at 2.29 µM]. Turning to `Cc1ccc(Cl)cc1-n1c(=O)cc(N2CC(C)OC(C)C2)[nH]c1=O` (stereo not drawn), the AC50 entry was “inactive”. On to `COc1ccc(CNc2ccnc(-c3ccc4c(c3)OCO4)n2)c(OC)c1`, for which the AC50 was 1260 nM (active). Consider `C(=N\Nc1nc(Nc2ccccc2)nc(N2CCOCC2)n1)/c1c[nH]c2ccccc12`, for which the AC50 was 10000 nM (active). Still for that read-out and setting: then `N#Cc1cccc(-c2nc(Nc3ccccc3)c3ccccc3n2)c1`, with 1260 nM (active). Same read-out and setting: for `N#CC1(Nc2ccc(-c3ccc(NC4(C#N)CCCC4)cc3)cc2)CCCC1` the value was 3160 nM (active); for `CC1CCc2c(C(=O)Nc3nccs3)csc2C1` (stereo not drawn), 1000 nM (active). Take `COc1ccc(OCCNS(=O)(=O)c2ccc3oc4ccccc4c3c2)cc1`: the AC50 is 2820 nM (active).

With `CC(=O)c1ccc(S(=O)(=O)NC(=O)NC2CCCCC2)cc1`, the activity, negative = inhibition is -6.56% [at 25.6 µM]. For `COc1ncc2nc(-c3cccs3)c(=O)n(CCc3ccccc3)c2n1`, the AC50 is 1260 nM (active). Turning to `O=[N+]([O-])c1ccc(N2CCOCC2)nc1`, the AC50 is 11200 nM (active).

As for `Cc1ccc(-c2nnc(-c3ccc4ccccc4c3)o2)cc1`, the AC50 was 631 nM (active).

As to `CC(=O)N/N=C/c1cc([N+](=O)[O-])ccc1OCCOc1ccccc1`, the AC50 entry is “inactive”.

For `CCc1ccc(NC(=O)CS(=O)CC(=O)NCCCc2ccccc2)cc1` (stereo not drawn), the AC50 entry is “inactive”. As for `C[C@@H](CCc1ccc(O)cc1)NCCc1ccc(O)c(O)c1`, the AC50 result was “inactive”.

Regarding `CNC(=O)c1ccc(-c2sc3nc(N4CCOCC4)c4c(c3c2N)CC(C)(C)OC4)o1`, the AC50 entry was “inactive”. Same read-out and setting: for `COc1ccc(-c2cc(C(F)(F)F)nc(NCc3cccnc3)n2)cc1` the value was 794 nM (active); for `O=C1OC2CC3CC1CC(O)(C3)C2` (stereo not drawn), “inactive”; for `CCc1ccc(OCC(=O)Nc2ccc(-c3nc4ccccc4o3)c(O)c2)cc1`, “inactive”. Same read-out and setting: then `CCOc1cc(CNCCO)c(Cl)cc1OCC(=O)NCCc1ccccc1`, with 6310 nM (active). The same measure, in the same setting: for `CCn1c(-c2ccccc2Cl)nn(CC(=O)Nc2ccc(OC)cc2)c1=S` the value was “inactive”; for `Cc1ccc[n+](CC(=O)c2cc3ccccc3oc2=O)c1`, “inactive”; for `Cc1ccc(C)c(-c2cc(C(=O)NCc3cccs3)c3ccccc3n2)c1`, 2240 nM (active).

For `COC(=O)[C@@]1(Cc2ccccc2)[C@H]2c3cc(C(=O)N4CCCC4)n(CC4CC4)c3C[C@H]2CN1C(=O)c1ccccc1`, the AC50 result is “inactive”.
